Data as given in PubChem BioAssay (Tox21).
Unmarked numbers belong to inactive results. Results filed as inconclusive are left out. Entries that show only a call come without a potency. Activity calls are given as the source filed them. Unless noted, calls come from the whole dose curve; as a rule, active = well fitted curve in the direction sought with a large enough effect in the repeat runs; inconclusive = weak or mixed curves; inactive = no such curve, though single readings can be large; an effect the other way counts as inactive or inconclusive.

How the values were obtained:
[1] = qHTS assay to identify small molecule agonists of the estrogen related receptor (ERR) signaling pathway from Tox21 library (AID 1224849; calls by dose curve; note: nearly all actives have a fitted effect of over 15% in size); settings: ERR reporter cell line, ONE-Glo luciferase, 18 h; at 92.4 µM (top of the series) unless noted
In short: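 Quantitative HTS in agonist format: NTP ERR cell line, compounds transferred in DMSO after 6 h plating, 18 h incubation at 37 C, ONE-Glo luminescence endpoint.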

[2] = qHTS RealTime-Glo MT Cell Viability Assay in HepG2 cells - 24 hour (AID 1224867); note: nearly all actives have a fitted effect of over 50% in size
In short: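 Real-time, nonlytic viability: 600 HepG2 cells/well mixed with NanoLuc enzyme plus prosubstrate; 5 h settle, compound (DMSO) added by pintool; luminescence monitored over 40 h at 37 C.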

[3] = qHTS RealTime-Glo MT Cell Viability Assay in HEK293 cells - 32 hour (AID 1224868); note: nearly all actives have a fitted effect of over 50% in size; note: potency is the fitted concentration of half-maximal effect
In short: (§1)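 Cells + reagent dispensed (600 cells/well, HEK293) → 5 h at 37 C/5% CO2 → 23 nL compound in DMSO pinned → 40 h at 37 C → luminescence read at 0, 8, 16, 24, 32, 40 h.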

[4] = A CellTox Green Cytotoxicity Assay to monitor cytotoxicity in HEK293 cells - 0 hour (AID 1224869); note: nearly all actives have a fitted effect of over 50% in size
In short: (§2)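 Dead-cell fluorescence measured kinetically: asymmetric cyanine dye, HEK293, 600 cells/well, 5 h settle, 23 nL cpd/DMSO, 37 C, reads 0–40 h every 8 h.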

[5] = qHTS RealTime-Glo MT Cell Viability Assay in HepG2 cells - 40 hour (AID 1224870); note: nearly all actives have a fitted effect of over 50% in size
In short: (§3)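 Real-time viability: cells seeded at 600 per well together with NanoLuc and cell-permeant prosubstrate, compounds added after 5 h incubation. Luminescence tracked at 0, 8, 16, 24, 32 and 40 h of exposure.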

[6] = A CellTox Green Cytotoxicity Assay to monitor cytotoxicity in HEK293 cells - 40 hour (AID 1224871); note: nearly all actives have a fitted effect of over 45% in size; note: potency is the fitted concentration of half-maximal effect
In short: as §2

[7] = qHTS RealTime-Glo MT Cell Viability Assay in HEK293 cells - 16 hour (AID 1224872); note: nearly all actives have a fitted effect of over 50% in size; note: potency is the fitted concentration of half-maximal effect
In short: as §1

[8] = qHTS RealTime-Glo MT Cell Viability Assay in HepG2 cells - 8 hour (AID 1224873); note: nearly all actives have a fitted effect of over 55% in size
In short: as §3

[9] = qHTS RealTime-Glo MT Cell Viability Assay in HEK293 cells - 40 hour (AID 1224874); settings: RealTime-Glo luminescence; max response: active compounds read low; note: nearly all actives have a fitted effect of over 50% in size; note: potency is the fitted concentration of half-maximal effect
In short: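 600 HEK293 cells per well, dispensed already mixed with RealTime-Glo MT reagents. Compound dosing came 5 h later. The same wells were read for luminescence at 0, 8, 16, 24, 32 and 40 h of exposure at 37 C.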

[10] = A CellTox Green Cytotoxicity Assay to monitor cytotoxicity in HEK293 cells - 24 hour (AID 1224875); note: nearly all actives have a fitted effect of over 45% in size
In short: as §2

SMILES | activity change, positive = activation [1] | outcome [2] | Potency [3] | Potency [4] | outcome [5] | Potency [6] | Potency [7] | outcome [8] | max response [9] [%] | Potency [10] | Potency [9]
c1ccc2cnccc2c1 | 7.4% | inactive | inactive | inactive | inactive | inactive | inactive | inactive | 9.26 | – | –
Nc1nc(-c2ccccc2)c(Br)c(=O)[nH]1 | -6.57% [at 42.5 µM] | inactive | inactive | inactive | inactive | inactive | inactive | inactive | -3.06 | inactive | –
C/C=C(\C)C(=O)OCCc1ccccc1 | 9.96% | inactive | inactive | inactive | inactive | – | inactive | inactive | -3.34 | – | –
CC1=C(C(=O)O)N2C(=O)[C@@H](NC(=O)[C@H](N)c3ccccc3)[C@H]2SC1 | 5.12% [at 42.5 µM] | – | inactive | inactive | inactive | inactive | inactive | – | 0.975 | inactive | –
Cc1c(C(=O)c2c[nH]n(C)c2=O)ccc(S(C)(=O)=O)c1C1=NOCC1 | – | inactive | inactive | inactive | inactive | inactive | inactive | inactive | 2.86 | – | –
CC/C(C)=N\O[Si](C)(O/N=C(\C)CC)O/N=C(\C)CC | – | inactive | inactive | inactive | inactive | inactive | inactive | inactive | -3.49 | – | –
c1ccc2c(CC3=NCCN3)cccc2c1 | 4.17% [at 42.5 µM] | inactive | inactive | inactive | inactive | inactive | inactive | inactive | -13.3 | inactive | –
O=C(O)CCCCCC(=O)O | 1.8% | inactive | inactive | inactive | inactive | 22 µM (active) | inactive | inactive | 0.774 | – | –
CCC(C(=O)OCCN1CCOC(c2ccccc2)C1C)c1ccccc1 (stereo unspecified) | -23.3% [at 42.5 µM] | – | – | inactive | inactive | – | – | – | – | inactive | –
CC(C)CCOC(=O)c1ccccc1 | – | inactive | inactive | inactive | inactive | inactive | inactive | inactive | -0.72 | – | –
CC1CCc2c(N3CCC(O)CC3)c(F)cc3c(=O)c(C(=O)O)cn1c23 (stereo unspecified) | -17.9% [at 42.5 µM] | inactive | inactive | inactive | inactive | inactive | inactive | – | -0.0801 | – | –
c1ccc(-c2nn[nH]n2)cc1 | 8.29% | inactive | inactive | inactive | inactive | inactive | inactive | inactive | 6 | inactive | –
CCCC(=O)OCCC(C)CCC=C(C)C (stereo unspecified) | -4.9% | inactive | inactive | inactive | inactive | inactive | inactive | inactive | 0.963 | inactive | –
COc1cc2c(cc1OC)C(=O)C(CC1CCN(Cc3ccccc3)CC1)C2 (stereo unspecified) | 2.42% [at 42.5 µM] | inactive | 21.3 µM (active) | inactive | inactive | inactive | 21.3 µM (active) | inactive | – | inactive | 23.9 µM (active)
O=Cc1ccccc1Cl | 4.09% | inactive | inactive | – | inactive | – | inactive | inactive | 4.59 | – | –
CC/C=C\CCOC(=O)c1ccccc1O | 2.25% | inactive | inactive | inactive | inactive | inactive | inactive | inactive | 19.1 | inactive | –
CCC(=O)c1c(O)cc(O)cc1O | -13.5% [at 42.5 µM] | inactive | inactive | inactive | inactive | – | inactive | inactive | 11.1 | inactive | –
CC1c2ccccc2CN1NC(=O)c1ccc(Cl)c(S(N)(=O)=O)c1 (stereo unspecified) | 3.24% [at 42.5 µM] | – | inactive | inactive | inactive | inactive | inactive | inactive | -0.0255 | inactive | –
CN(C)CCCO[C@@H]1[C@H]2OC(C)(C)O[C@H]2O[C@@H]1C(O)CO (stereo partly specified) | 6.19% [at 42.5 µM] | inactive | inactive | inactive | inactive | inactive | inactive | inactive | 0.847 | inactive | –
CC(C)C[C@@H]1[C@H](c2ccccc2)OC(=O)N1CCCN1CCCCCC1 | 0.937% [at 42.5 µM] | inactive | – | inactive | inactive | inactive | – | – | – | inactive | –
CC(C)(C)NC[C@H](O)COc1cccc2c1CCCC2=O | 4.14% [at 42.5 µM] | inactive | inactive | – | inactive | – | inactive | inactive | -12 | – | –
Fc1ccccc1 | 8.1% | – | inactive | inactive | inactive | inactive | inactive | inactive | 13.3 | inactive | –
CCC(C)OC(C)CC (stereo unspecified) | – | inactive | inactive | inactive | inactive | inactive | inactive | inactive | -6.97 | – | –
Cn1nnc2c(C(N)=O)ncn2c1=O | -0.988% [at 42.5 µM] | inactive | inactive | inactive | inactive | inactive | inactive | – | 3.79 | – | –
CCC(=O)CC | 4.37% | inactive | inactive | inactive | inactive | inactive | inactive | – | 4.81 | inactive | –

SMILES | activity change, positive = activation [1] | outcome [2] | Potency [3] | Potency [4] | outcome [5] | Potency [6] | Potency [7] | outcome [8] | max response [9] [%] | Potency [10] | Potency [9]
CC(C)(CO)C(O)C(=O)NCCCO (stereo unspecified) | 0.356% | inactive | inactive | inactive | inactive | inactive | inactive | inactive | 2.36 | inactive | –
C[Si]1(C)O[Si](C)(C)O[Si](C)(C)O[Si](C)(C)O[Si](C)(C)O1 | – | inactive | inactive | inactive | inactive | inactive | inactive | inactive | 5.69 | – | –
CC(=O)CCc1ccc(OC(C)=O)cc1 | – | inactive | inactive | inactive | inactive | inactive | inactive | inactive | 2.75 | – | –
CN(C)C(C)(C)CO | – | inactive | inactive | inactive | inactive | inactive | inactive | inactive | 1.89 | – | –
CCCCCCCCCCOC(C)=O | – | inactive | inactive | inactive | inactive | inactive | inactive | inactive | 0.865 | – | –
O=C(O)CSCC(=O)NC1CCSC1=O (stereo unspecified) | – | inactive | inactive | inactive | inactive | inactive | inactive | inactive | -1.55 | – | –
CCCCCCCCCCCCCBr | 3.01% | – | – | inactive | inactive | inactive | – | inactive | – | inactive | –
COc1nc(N)nc2nc[nH]c12 | 0.367% | inactive | inactive | inactive | inactive | inactive | – | inactive | -26 | inactive | –
ONc1ccccc1 | 20.7% (active) | inactive | inactive | inactive | inactive | – | inactive | inactive | -13.8 | inactive | –
O=C(CCCCC(=O)Nc1c(I)cc(I)c(C(=O)O)c1I)Nc1c(I)cc(I)c(C(=O)O)c1I | -37% [at 42.5 µM] | inactive | inactive | inactive | inactive | inactive | inactive | inactive | -12.6 | inactive | –
CC(C)Nc1ccccc1 | – | inactive | inactive | inactive | inactive | inactive | inactive | inactive | 3.46 | – | –
OC[C@@H](O)C(O)[C@@H](O)CO (stereo partly specified) | 9.91% | inactive | inactive | inactive | inactive | – | inactive | inactive | -0.153 | – | –
CN1CCOC(c2ccccc2)c2ccccc2C1 (stereo unspecified) | – | inactive | inactive | inactive | inactive | inactive | inactive | inactive | 0.485 | – | –
O=C(Cn1ccnc1[N+](=O)[O-])NCc1ccccc1 | – | inactive | inactive | inactive | inactive | inactive | inactive | inactive | -1.45 | inactive | –
CCNC(=O)NCc1cccc(Cl)c1 | – | inactive | inactive | inactive | inactive | inactive | inactive | inactive | 0.19 | inactive | –
O=C=NCC1CCCC(CN=C=O)C1 (stereo unspecified) | – | inactive | inactive | inactive | inactive | inactive | inactive | inactive | 1.36 | inactive | –
C#CCN[C@@H]1CCc2ccccc21 | – | inactive | inactive | inactive | inactive | inactive | inactive | inactive | -4.89 | inactive | –
C=CC/C=C/C | – | inactive | inactive | inactive | inactive | inactive | inactive | inactive | -0.772 | inactive | –
CC1(C)Oc2ccc(C#N)cc2[C@@H](N2CCCC2=O)[C@@H]1O | – | inactive | inactive | inactive | inactive | inactive | inactive | inactive | 2.51 | inactive | –
CN(C)CCN(C)CCO | – | inactive | inactive | inactive | inactive | inactive | inactive | inactive | 5.64 | inactive | –
Cc1ncc([N+](=O)[O-])n1CC(C)O (stereo unspecified) | – | inactive | inactive | inactive | inactive | inactive | inactive | inactive | -2.46 | – | –
CCCCOCCOC(=O)COc1ccc(Cl)cc1Cl | – | inactive | inactive | inactive | inactive | inactive | inactive | inactive | 1.37 | – | –
CC(=O)CC(=O)OC(C)(C)C | – | inactive | inactive | inactive | inactive | inactive | inactive | inactive | 1.26 | inactive | –
OCC1(CO)COCOC1 | – | inactive | inactive | inactive | inactive | inactive | inactive | inactive | -1.51 | inactive | –
O=C1CCC(=O)N1Cl | – | inactive | inactive | inactive | inactive | inactive | inactive | inactive | 7.58 | inactive | –
